# Rows were chosen to be rich in hits. Some 7.5% of all compounds tested hit in one or more screens of this group.
# Vaccinia mCherry = vaccinia inhibition (mCherry reporter). 0.63% of 310,000 active. Potency, µM (top dose mostly 36.5 µM), inactives show at the top dose activity change, negative = inhibition, actives largely listed as inhibitors. AID 720579. Vaccinia virus mCherry reporter infection, fluorescence; calls by dose curve; tested in A549 cells; also: potency is read from the fitted curve at half-maximal effect; nearly all actives have a fitted effect of over 35% in size
# Vaccinia Venus = vaccinia inhibition (Venus reporter); Vaccinia virus Venus reporter expression, fluorescence; 0.46% of 330,000 active; Potency, µM (highest dose often 36.5 µM), inactives show at the highest dose activity change, negative = inhibition, most hits filed as inhibitors; calls by dose curve; tested in A549 cells; also: potency is read from the fitted curve at half-maximal effect; nearly all actives have a fitted effect of over 30% in size
# Giardia FBPA inh = Giardia lamblia aldolase inhibition | Potency, µM (series often up to 59.6 µM), for the others: top-dose activity, negative = inhibition, most hits filed as inhibitors | AID 2451 | 0.71% of 290,000 active | A8B2U2 | purified Giardia FBPA; also: potency is read from the fitted curve at half-maximal effect; nearly all actives have a fitted effect of over 55% in size
# Target sequence (A8B2U2 whole entry, looked up): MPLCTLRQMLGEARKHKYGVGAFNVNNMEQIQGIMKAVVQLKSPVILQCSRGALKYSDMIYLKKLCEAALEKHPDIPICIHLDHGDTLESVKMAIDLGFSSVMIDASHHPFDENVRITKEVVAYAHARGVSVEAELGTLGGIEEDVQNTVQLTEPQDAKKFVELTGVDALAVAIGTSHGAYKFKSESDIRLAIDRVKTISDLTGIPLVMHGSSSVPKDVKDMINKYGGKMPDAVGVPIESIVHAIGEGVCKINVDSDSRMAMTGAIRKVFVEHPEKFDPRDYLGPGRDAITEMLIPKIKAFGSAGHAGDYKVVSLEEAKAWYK
#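 Giardia FBPA (40 nM reagent) was preincubated 10 min at RT with compound (up to 57.5 uM final), then substrate plus GAPDH/TPI/NAD/arsenate coupling system with diaphorase/resazurin was added; resorufin fluorescence (525/598 nm) was read after 20 min.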
# HCMV inh = human cytomegalovirus inhibition. AID 1259415. HFF cells, HCMV-luciferase reporter, 72 h; hits give low values. activity change, negative = inhibition, % at 57.5 µM. 4.5% of 410,000 active; in the data active = activity change below about -60%; inconclusive = no clear call, values can overlap the other calls; inactive = above about -39%
#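 Human foreskin fibroblasts infected with luciferase-reporter HCMV at MOI 1 PFU/cell, compounds at two doses. Luciferase measured 72 h post infection; normalized to buffer-only basal and Salinomycin (10uM) controls.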
# HCV inhibitor = HCV inhibition; Huh7.5.1 HCVcc-Cre infection, luciferase reporter, 44 h; Potency, µM (titrated, usually from 41.8 µM), for the others: at the highest dose activity change, negative = inhibition, actives largely listed as inhibitors; 3.4% of 340,000 active; also: potency is read from the fitted curve at half-maximal effect
#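 Infectious HCV cell culture screen: compound-treated cells (1,000/well, pre-plated 4 h) are infected with HCVcc-Cre at roughly 0.5 moi and grown 44 h. Infection is quantified by luciferase signal after 15 min substrate incubation at room temperature.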
# FMDV antiviral = antivirals against foot and mouth disease virus; Potency, µM (highest dose often 57.9 µM), for the others: at the highest dose activity change, negative = inhibition, actives largely listed as inhibitors; 1.2% of 410,000 active; AID 1159524; FMDV antiviral cell-based qHTS; calls by dose curve; tested in HEK293T cells; also: read-out not given here; potency is read from the fitted curve at half-maximal effect; nearly all actives have a fitted effect of over 45% in size
# Starred values were filed as active, the others as inactive; i = inactive; ? = inconclusive; · = no result given; + = active, no number; ! = not confirmed by another sample; [ ] = remark or other dose. Unless noted, calls follow the shape of the dose curve; as a rule, active = well fitted curve in the direction sought with a large enough effect; inconclusive = small, poorly fitted or top-dose-only effect, or another doubt; inactive = no such curve, though single readings can be large; an effect the other way counts as inactive or inconclusive. % is scaled to controls: 0 for no effect and ±100 for the full control effect.
SMILES,Vaccinia mCherry,Vaccinia Venus,Giardia FBPA inh,HCMV inh,HCV inhibitor,FMDV antiviral
CCS(=O)(=O)N1CCC(C(=O)NCc2ccc3c(c2)OCO3)CC1,·,·,0.3%,20.4,13.5%,3.6%
O=C1c2ccccc2CCC12OC2c1ccncc1 (centres undefined),-10.7%,-17.4%,·,2.6,·,-4.7%
CCCOC(=O)Nc1ccc([As](=O)(O)O)cc1NC(=O)OCCC,i,-18.9%,-0.1%,-80.1*,25.9%,-8.0%
CCCn1c(SCC(=O)N2CCCc3ccccc32)nc2c1c(=O)n(C)c(=O)n2C,·,·,-2.9%,-1.8,-24.0%,-3.4%
Cc1cc(Br)c(NC(=O)CCl)c(Br)c1,?,?,-5.0%,-65.8*,-15.4%,?
Cc1cccc(C)c1NC(=O)COc1ccccc1C(=O)Nc1ccc(Br)cn1,-16.1%,2.5%,0.8%,-65.4*,2.9%,5.7%
CC(C)N1CCC1(C)C(=O)Nc1ccc2cn[nH]c2c1 (centres undefined),i,1.3%,·,59.2,·,-15.4%
CCn1c(=O)c2cc(C(=O)N(C)c3ccccc3F)sc2c2ccccc21,-3.7%,-18.8%,-0.7%,?,1µM*,-25.8%
O=C(Cn1nc(C(F)(F)F)cc1C1CC1)Nc1ccccc1F,-4.9%,-2.1%,-1.1%,?,-3.4%,-27.1%
CC(=O)n1c(-c2ccccc2)c(CO)c2ccccc21,2.5%,-5.4%,1.9%,-17.5,-25.3%,-26.7%
C=CC(=O)N1c2ccccc2Sc2ccc(NC(=O)OCC)cc21,·,?,·,-4.3,?,12.6µM*
CCCc1ccc(C(C)NC(=S)NCc2ccc(F)cc2)cc1 (centres undefined),-16.0%,-22.9%,-23.4%,-27.3,-12.5%,?
CCCc1cc(C(=O)Nc2ccc(C(=O)c3ccc(C)cc3)cc2)n(C)n1,-26.1%,?,·,-24.2,10µM*,-29.4%
O=C(COC(=O)[C@H](Cc1ccccc1)NC(=O)c1ccco1)Nc1ccccc1OC(F)F,i,-18.3%,·,7.7,11.2%,0.0%
Fc1ccc(Nc2ncnc3onc(-c4ccc(Cl)cc4)c23)cc1Cl,-11.8%,0.6%,·,?,·,?
Cc1c(C(=O)c2ccc(Cl)c(Cl)c2)cnc2cc3c(cc12)OCO3,-16.1%,?,0.0%,-2.1,?,?
COc1ccc(-n2c(/C=C/c3ccc(O)c(OC)c3)nc3ccccc3c2=O)cc1,·,·,3.3%,-99.1*,11.2µM*,-21.6%
CC(Oc1ccc(Cl)cc1Cl)C(=O)N(C)c1ccccc1 (centres undefined),·,·,0.9%,-67.2*,0.1%,1.5%
O=S1(=O)C=C(Sc2nc3cc(Cl)ccc3o2)c2ccccc21,-12.7%,4.0%,0.0%,·,7.94µM*,28.2µM*
CCOc1ccc(C(C)NC(=S)NCc2ccc(Cl)cc2)cc1 (centres undefined),·,·,-7.0%,-74.1*,?,3.0%
CCc1nc(SCC(=O)N2CCN(c3ccccc3)CC2)c2c(=O)n(C)c(=O)n(C)c2n1,·,·,2.6%,·,·,·
CC(=O)NC(c1ccccc1)c1nc(-c2ccc3ccccc3c2)cs1 (centres undefined),i,-4.2%,·,18.7,·,-1.3%
C=CCN1C(=O)C(CC(=O)O)S/C1=N/N=C/c1ccc(N(CC)CC)cc1 (centres undefined),·,·,·,0.3,18.2%,-0.3%
Brc1ccc2[nH]cc(/C=N/N3CCCCC3)c2c1,-10.8%,-27.0%,1.2%,-83.7*,?,-4.8%
O=C(C[n+]1ccccc1Cl)c1ccc(F)cc1,i,-22.6%,·,·,·,·
SMILES,Vaccinia mCherry,Vaccinia Venus,Giardia FBPA inh,HCMV inh,HCV inhibitor,FMDV antiviral
CCn1ncc(CN2CCN(Cc3cccc(OC)c3)C(CCO)C2)c1C (centres undefined),-10.8%,-12.6%,5.9%,?,-0.2%,2.1%
Cc1cc(C)c2c(=O)cc(C(=O)Nc3sc4c(c3C(=O)NCc3cccnc3)CCCC4)oc2c1,5.5%,3.5%,·,-10.4,·,-6.6%
COc1ccc(NC(=O)c2ccco2)cc1NC(=O)COc1cc(C)ccc1C(C)C,-10.6%,?,·,-79.4*,·,?
CC(C)COP(=O)(c1ccc(N(C)C)cc1)C(O)c1ccccc1F (centres undefined),·,·,1.7%,-5.5,3.55µM*,22.1%
O=C1Cc2ccccc2Sc2cc(OCCCN3CCCCC3)ccc21,-27.9%,-16.2%,-25.8%,-33.3,?,-17.0%
OCC1CCCN(c2nc(CN3CCCCC3)nc3scc(-c4ccccc4)c23)C1 (centres undefined),·,·,-0.6%,?,?,0.0%
CCNc1ccc(-c2nc(-c3ccccn3)no2)cc1[N+](=O)[O-],-10.1%,-2.4%,·,-106.2*,·,0.0%
Cc1cc(-c2ccc(S(=O)(=O)N3CCN(c4ccccc4F)CC3)s2)on1,·,·,-3.9%,0.0,-24.9%,-29.5%
COc1ccc(C(=O)c2cnc3ccc(C)cc3c2S(=O)(=O)c2ccccc2)cc1,-26.8%,-11.1%,·,-98.2*,·,12.6%
CSc1ccc(CCNC(=O)CN2C(=O)c3cccnc3Oc3ccc(C)cc32)cc1,-7.5%,-14.3%,2.2%,+!,?,?
O=C(NC(Cc1ccc2c(c1)OCO2)C(=O)N1CCCC1C(=O)O)c1ccccc1 (centres undefined),-13.7%,-18.4%,-4.1%,-24.6,16.0%,27.0%
CCC(NC(=S)NCc1ccc(F)cc1)c1ccc(C(C)C)cc1 (centres undefined),·,·,22.1%,-97.2*,?,-21.1%
COc1ccc2oc(C(=O)NC3(C)CCS(=O)(=O)C3)c(C)c2c1 (centres undefined),-15.6%,-4.8%,·,-100.9*,?,32.8%
O=C(Nc1cccc(-c2nc3cc(Cl)ccc3o2)c1)c1cc([N+](=O)[O-])ccc1N1CCOCC1,0.5%,3.1%,·,-63.1*,·,7.4%
COc1cccc(NC(=O)C2CCN(c3ccc(Sc4ccc(C)cc4)nn3)CC2)c1,-12.4%,-15.8%,·,16.7,·,15.3%
Cc1cccc(OCC(=O)Nc2ccc3nc(C)sc3c2)c1,-11.8%,-23.7%,-6.5%,-36.4,-21.3%,21.8%
Cc1ccccc1-c1nc(NCc2cccnc2)c2ccccc2n1,4.6%,7.0%,-4.1%,·,·,-12.9%
O=C(COc1ccc(-n2ccnc2)cc1)Nc1cccc(Cl)c1,i,-6.8%,5.1%,-64.4*,?,?
CNC(=O)c1csc(-c2cccs2)n1,-2.0%,-14.7%,1.5%,-25.0,12.4%,48.1%
CNc1ccc(-c2nc(-c3ccccn3)no2)cc1[N+](=O)[O-],-15.3%,2.5%,·,73.7,·,0.0%
CCCCS/C(=C(/C#N)C(N)=O)c1cc2c([nH]1)CCCC2,·,·,-28.1%,-63.2*,-30.8%,-21.2%
Cc1c(-c2cccc(NC(=O)c3ccco3)c2)nc2ncccn12,i,-13.2%,-6.1%,-76.0*,?,-1.8%
NC(=S)N/N=C/c1ccccc1O,·,·,8.1%,-22.3,0.8%,-10.1%
CN(C)[C@@H]1C(=O)C(C(N)=O)=C(O)[C@@]2(O)C(=O)C3=C(O)c4c(O)cccc4[C@@](C)(O)[C@H]3[C@H](O)[C@@H]12,i,-2.0%,4.46µM*,?,14.0%[8.37 µM],-13.0%

# Assay outcomes: PubChem BioAssay, National Center for Advancing Translational Sciences (NCATS)
